# Legend:
# [1] = test system: JAK1(JH2domain-pseudokinase)
# [2] = test system: JAK2(JH1domain-catalytic)
# JNK1 = test system: T1, JNK1
# T1 construct: gene MAPK8
# JNK2 = test system: T2, JNK2
# T2 construct: gene MAPK9
# JNK3 = test system: T3, JNK3
# T3 construct: gene MAPK10
# [3] = test system: JAK3(JH1domain-catalytic)
# 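Also: kd values determined as follow-up on hits from a single-replicate KINOMEscan panel screen.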
compound,measurement,setting,value
Fc1cccc(CSc2nnc(-c3ccc4c(c3)CCO4)o2)c1,Kd,IRAK4,> 10000 nM
Cc1cc(Nc2nc(-c3cccc(C)n3)nc3ccccc23)ccn1 [GW872411],Kd,[1],410 nM
CC(C)(C)c1ccc(C(=O)Nc2cn3cc(-c4ccccc4)ccc3n2)cc1,Kd,KIT,> 10000 nM
O=C(NCCNc1ccnc(Nc2ccc(F)cc2)n1)Nc1ccc2c(c1)OCO2 [GSK1379882],Kd,[2],2000 nM
Nc1nc(N)c2nc(-c3ccccc3)[nH]c2n1 [SKF-12778],Kd,[1],150 nM
CCC(=O)c1c(-c2ccccc2)c2cc(Cl)ccc2c(=O)n1Cc1cc(S(C)(=O)=O)n(CC(N)=O)n1,Kd,JNK1,160 nM
same,Kd,JNK2,120 nM
same,Kd,JNK3,60 nM
COc1cc(Nc2ccnc3ccc(C(F)(F)F)cc23)cc(OC)c1OC [GW577382],Kd,[3],> 10000 nM
Cc1nc(N(C)[C@H]2CN(C(=O)CC#N)CC[C@H]2C)c2cc[nH]c2n1,Kd,[3],140 nM
CCC(=O)c1c(-c2ccccc2)c2cc(Cl)ccc2c(=O)n1Cc1cc(C(=O)NC2CC2)n(C)n1,Kd,JNK1,20 nM
same,Kd,JNK2,10 nM
same,Kd,JNK3,3.8 nM
COc1cc2nccc(Nc3ccc(OCc4ccc(NC(C)=O)cc4)cc3)c2cc1OC.Cl [GW440135],Kd,KIT,7.4 nM
COc1cccc(C2=C(Nc3cccc(C(=O)O)c3)C(=O)NC2=O)c1 [SB-390770],Kd,[3],480 nM
COc1cc(Nc2nccc(N3CCC(NC(=O)C4COc5ccccc5O4)C3)n2)cc(OC)c1OC (centres unmarked) [GSK1379761],Kd,[2],47 nM
O=c1cc(N2CCOCC2)nc2n(Cc3ccc(F)c(Cl)c3)ccn12 [GSK2297099],Kd,[2],> 10000 nM
CN(C)c1cc(-c2ccc3c(N)n[nH]c3c2)nc(N)n1 [GSK2219329],Kd,KIT-autoinhibited,> 10000 nM
COc1cc(Nc2nccc(N3CCC(NC(=O)C(C)c4ccc(Cl)cc4)C3)n2)cc(OC)c1OC (centres unmarked) [GSK1379757],Kd,[2],140 nM
COC(=O)c1c(-c2ccccc2)c2cc(Br)ccc2c(=O)n1Cc1ccc(NC(=O)CCC(=O)O)cc1,Kd,JNK1,58 nM
same,Kd,JNK2,66 nM
same,Kd,JNK3,13 nM
COc1ccc(-n2cnc3c(N)ncnc32)cc1 [SKF-97236],Kd,KIT,200 nM
CCc1nc(-c2cccc(C)c2)c(-c2ccncc2)s1,Kd,JNK3,81 nM
CCC(=O)c1c(-c2ccccc2)c2cc(Cl)ccc2c(=O)n1Cc1ccc(C(=O)O)cc1,Kd,JNK1,66 nM
same,Kd,JNK2,77 nM
same,Kd,JNK3,12 nM
CCC(=O)c1c(-c2ccccc2)c2cc(Cl)ccc2c(=O)n1Cc1cc(S(C)(=O)=O)n(CC(F)F)n1,Kd,JNK1,37 nM
same,Kd,JNK2,33 nM
same,Kd,JNK3,9.2 nM
Nc1nc(-c2ccccc2F)c(-c2ccnc3ccccc23)s1 [GW560459],Kd,INSR,> 10000 nM
same,Kd,JNK2,1200 nM
same,Kd,JNK3,610 nM
COC(=O)c1c(-c2ccccc2)c2cc(Br)ccc2c(=O)n1Cc1ccc(S(C)(=O)=O)cc1,Kd,JNK1,480 nM
same,Kd,JNK2,350 nM
same,Kd,JNK3,73 nM
Nc1n[nH]c2ncc(-c3ccccc3)cc12 [SB-517081],Kd,KIT,92 nM
CCC(=O)c1c(-c2ccccc2)c2cc(Cl)ccc2c(=O)n1Cc1cc(S(C)(=O)=O)n(CCC(C)(C)O)n1,Kd,JNK1,19 nM
same,Kd,JNK2,15 nM
same,Kd,JNK3,4.6 nM
COc1ccc(Nc2nccc(N3CCC(NS(=O)(=O)c4ccc(NC(C)=O)cc4)C3)n2)cc1 (centres unmarked) [GSK1379729],Kd,[2],38 nM
CCn1c(-c2ccoc2)nc2cnccc21 [SB-733887],Kd,INSR,> 10000 nM
Cl.NS(=O)(=O)c1cccc(Nc2cc(-c3ccc(F)cc3)n[nH]2)c1 [GW824645],Kd,KIT,16 nM
CCCNC(=O)Nc1ccc(Oc2ncnc3ccn(C)c23)cc1,Kd,KIT,67 nM

# Reference: paper PMC5540273 (PLoS ONE, 2017)
